The values that follow come from PubChem BioAssay.

What is called inhibition is the drop in the measured response relative to a control, in per cent.

Active and inactive are the calls of the source.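 Rule for the calls, unless noted: active = inhibition of the reporter signal at or above 50%; inactive = inhibition below 50%.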

A short description of assay [1]: inhibitors of TNFa-induced NFkB p65 translocation, primary screen, imaging, HUVEC, MLSMR starter and 10KST1 sets (AID 438;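 active = inhibition above 20% together with a positive visual image hit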;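 note: compound added about 3h40 before a 20 min TNFalpha stimulation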;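 for inhibition: signal is the nuclear over cytoplasmic p65 intensity ratio per well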). As to conditions: HUVEC TNFa-induced p65 nuclear translocation; cell count: measured here: nuclei count (cytotoxicity indicator), at 2.08 µM; inhibition: at 2 µM, stronger effect = higher value, 0% TNFa-plus-vehicle, 100% no-TNFa wells.
A short description of assay [2]: reduction of polyQ htt aggregates in cells – imaging, exon1htt(103Q)mCFP cells, high-content imaging, primary screen (AID 483;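 active = visual image review flags a hit and inhibition of aggregation exceeds 20%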;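 note: compound exposure lasted 3 days before fixation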;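 for nuclei count: percent of the per-plate median nuclei count of sample wells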). The following applies: exon1htt(103Q)mCFP cell line, aggregate imaging, at 2 µM; inhibition of aggregation: stronger effect = higher value; nuclei count: measured here: cell count, toxicity.
Assay [3] is described as follows: endothelial E-selectin expression blockers – imaging, HUVEC, immunofluorescence, MLSMR starter and 10KST1 sets, primary screen (AID 487;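 active = visually confirmed hit in the image check and inhibition above 20%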;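 for inhibition: signal is fraction of cell area covered by stained E-selectin grains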;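 for nuclei count: 100% = median nuclei count of all wells on the same plate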). As to conditions: HUVEC TNFalpha-induced E-selectin immunofluorescence imaging, at 2 µM; inhibition: stronger effect = higher value; nuclei count: measured here: cell number, toxicity.
Assay [4] concerns the target Voltage-gated potassium channel subunit beta-2 (Rattus norvegicus) (UniProt P62483). Put plainly: inhibitors of rat Kvbeta2 reductase activity – biochemical, NADPH fluorescence, primary screen (AID 622;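 active = fluorescence slope higher than the sample average by over 3 SD, cut at about -0.22 in these data, passing the limit was not always enough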;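 note: slope of raw intensity against log time taken from 70 to 1610 s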). As to conditions: recombinant KvBeta, 4-cyanobenzaldehyde reduction, at 10 µM, stronger effect = higher value.
Assay [5] has the same target. As to the kind of experiment: enhancers of rat Kvbeta2 NADPH turnover – biochemical, NADPH fluorescence, primary screen (AID 623;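 active = NADPH fluorescence slope more negative than the mean of all samples by about 3 SD, 99.7% confidence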;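 note: fluorescence intensity change per second fitted from 20 to 320 s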). The following applies: Recombinant KvBeta, NADPH fluorescence decrease slope, 10 min; at 10 µM; stronger effect = lower value.
The target in assay [6] is Alpha-2C adrenergic receptor (Homo sapiens) (UniProt P18825). As to the kind of experiment: compounds altering alpha2C-coupled GIRK flux – cell-based, HEK293 alpha2C/GIRK1/2, thallium flux, primary screen (AID 624;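 active = fluorescence slope after compound addition differing from the mean of all screened samples at 99.7% confidence, in either direction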;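 note: slope of fluorescence ratio to pre-addition baseline per second over 15 to 24 s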). The following applies: thallium flux BTC fluorescence, at 10 µM, actives lie on both sides.
Alpha-2C adrenergic receptor (Homo sapiens), sequence (P18825 whole entry, looked up): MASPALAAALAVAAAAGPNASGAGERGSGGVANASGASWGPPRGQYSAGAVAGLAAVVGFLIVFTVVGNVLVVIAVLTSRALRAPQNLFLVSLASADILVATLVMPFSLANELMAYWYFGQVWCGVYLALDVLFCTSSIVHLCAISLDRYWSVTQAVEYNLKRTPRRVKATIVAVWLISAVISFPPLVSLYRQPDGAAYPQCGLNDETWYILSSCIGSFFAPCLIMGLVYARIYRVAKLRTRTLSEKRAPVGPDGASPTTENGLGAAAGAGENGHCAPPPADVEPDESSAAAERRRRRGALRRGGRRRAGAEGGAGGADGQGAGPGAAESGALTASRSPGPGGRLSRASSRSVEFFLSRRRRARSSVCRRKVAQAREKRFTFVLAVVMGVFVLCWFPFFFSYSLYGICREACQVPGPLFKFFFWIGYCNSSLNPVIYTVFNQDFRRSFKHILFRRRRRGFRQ
Assay [7] in a line: blockers of RIG-like receptor reporter activation – cell-based, Sendai virus stimulus, luciferase, 10K MLSCN set, TLR/RLR signaling modifier project, primary screen (AID 602276;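 active = inhibition at or above 50% at 10 µM; inactive = inhibition below 50%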;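 note: firefly luciferase from ISG56 promoter only with Renilla not read in this screen; 0% = Sendai virus plus DMSO and 100% = medium plus DMSO without virus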). The following applies: HEK293 RL24 IRF3 luciferase reporter, at 10 µM, stronger effect = higher value. Background: A reporter such as luciferase makes a cellular process visible.
Assay [8] in a line: TLR3 IRF3 reporter activation blockers – cell-based, poly I:C stimulus, luciferase, 10K MLSCN set, primary screen (AID 602277). As to conditions: HEK293-TLR3 RL24 IRF3 luciferase reporter, at 10 µM, stronger effect = higher value.

Voltage-gated potassium channel subunit beta-2 (Rattus norvegicus), sequence (P62483 whole entry, looked up): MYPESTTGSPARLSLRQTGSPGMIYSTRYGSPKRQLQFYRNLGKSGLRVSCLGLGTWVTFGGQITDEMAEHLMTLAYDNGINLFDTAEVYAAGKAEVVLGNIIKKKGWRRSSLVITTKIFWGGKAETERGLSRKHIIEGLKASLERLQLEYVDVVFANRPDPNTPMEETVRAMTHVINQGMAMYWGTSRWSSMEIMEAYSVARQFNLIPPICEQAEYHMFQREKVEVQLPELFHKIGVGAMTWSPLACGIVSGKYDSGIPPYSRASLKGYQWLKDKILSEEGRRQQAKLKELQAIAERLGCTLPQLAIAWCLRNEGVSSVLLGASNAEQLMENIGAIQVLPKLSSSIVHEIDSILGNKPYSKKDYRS

For the compound `Cc1nnc(SCC(=O)Nc2cc(C(F)(F)F)ccc2N2CCOCC2)o1`, the cell count in assay [1] was 271. The inhibition in assay [1] is 0.2% (inactive); in assay [3] it was -2.6% (inactive); in assay [7], 10.8% (inactive); in assay [8], 32.5% (inactive). Moreover, the inhibition of aggregation in assay [2] is 16.1% (inactive). For the same compound, the nuclei count is 99.1% in assay [2] and 95.1% in assay [3]. In addition, the fluorescence slope in assay [4] was -0.379 (inactive). In assay [5], the NADPH fluorescence slope is -3.9e-07 (inactive). Besides, the slope in assay [6] was 0.00303 (inactive).
Turning to `CCOc1ccc(NC(=O)C2CC(=O)N(CC)C(=Nc3ccc4c(c3)OCO4)S2)cc1` (centres undefined), the cell count in assay [1] came to 356. Moreover, the inhibition is -6.2% (inactive) in assay [1], -125% (inactive) in assay [3], -1.73% (inactive) in assay [7] and 1.26% (inactive) in assay [8]. In assay [2], the inhibition of aggregation is 12.9% (inactive). Also, the nuclei count came out at 81.1% in assay [2] and 113% in assay [3]. For the same compound, the fluorescence slope in assay [4] was -0.358 (inactive). Besides, the NADPH fluorescence slope in assay [5] is -6.3e-05 (inactive). In assay [6], the slope is 0.00411 (inactive).
On to `N#Cc1c(NCc2ccccc2)ccnc1NCc1cccnc1`, for which the cell count in assay [1] was found to be 720. The inhibition was 2.9% (inactive) in assay [1], 67.5% (active) in assay [3], -0.363% (inactive) in assay [7] and -44.8% (inactive) in assay [8]. Further, the inhibition of aggregation in assay [2] was -8.3% (inactive). Besides, the results for the nuclei count in assay [2] and in assay [3] were 104% and 80.8%, respectively. Besides, the fluorescence slope in assay [4] was -0.288 (inactive). For the same compound, in assay [5], the NADPH fluorescence slope is -6.2e-05 (inactive). In addition, the slope in assay [6] was 0.00541 (inactive).
On to `CCOC(=O)c1cc2n(n1)C(C(F)(F)C(F)(F)F)CC(C)N2` (centres undefined), for which the cell count in assay [1] came out at 650. The inhibition in assay [1] is -12.1% (inactive); in assay [3] it was -30.4% (inactive); in assay [7], 11.4% (inactive); in assay [8], 14.9% (inactive). For the same compound, the inhibition of aggregation in assay [2] was 4.6% (inactive). The nuclei count worked out at 113% in assay [2] and 106% in assay [3]. Further, the fluorescence slope in assay [4] was -0.429 (inactive). Moreover, in assay [5], the NADPH fluorescence slope was 2.3e-05 (inactive). Further, in assay [6], the slope is 0.00828 (inactive).
On to `CC1CCN(CCCNC(=O)c2coc3nc4ccccc4nc23)CC1`, for which the cell count in assay [1] was found to be 311. In addition, the inhibition was -0.8% (inactive) in assay [1], -33.9% (inactive) in assay [3], -4.6% (inactive) in assay [7] and 46.6% (inactive) in assay [8]. In addition, the inhibition of aggregation in assay [2] is -17.9% (inactive). The nuclei count worked out at 110% in assay [2] and 117% in assay [3]. Also, in assay [4], the fluorescence slope was -0.351 (inactive). The NADPH fluorescence slope in assay [5] was -3.5e-06 (inactive). The slope in assay [6] was 0.00542 (inactive).
With `CCc1nnc(NC(=O)C2CCCN2S(=O)(=O)c2ccc(C)cc2)s1` (centres undefined), the cell count in assay [1] amounted to 445. For the same compound, the inhibition in assay [1] is -8.4% (inactive); in assay [3] it was 25.4% (inactive); in assay [7], 2.82% (inactive); in assay [8], 15.9% (inactive). In addition, the inhibition of aggregation in assay [2] is 24.1% (inactive). The figures for the nuclei count in assay [2] and in assay [3] were 60.3% and 123%, respectively. Moreover, the fluorescence slope in assay [4] was -0.41 (inactive). Moreover, the NADPH fluorescence slope in assay [5] was 1.6e-05 (inactive). Moreover, the slope in assay [6] was 0.00581 (inactive).
As for `Clc1ccc(C2=Nn3c(nnc3-c3n[nH]c4c3CCC4)SC2)cc1Cl`, the cell count in assay [1] turned out to be 434. The inhibition in assay [1] was 3% (inactive); in assay [3], 19.9% (inactive); in assay [7], 29.6% (inactive); in assay [8], 33% (inactive). Besides, the inhibition of aggregation in assay [2] was 1.5% (inactive). In addition, the nuclei count came to 101% in assay [2] and 95.9% in assay [3]. In addition, the fluorescence slope in assay [4] is -0.498 (inactive). In assay [5], the NADPH fluorescence slope was 1.2e-05 (inactive). Besides, the slope in assay [6] is 0.00652 (inactive).
In the case of `O=C(CN1C(=O)CCS(=O)(=O)c2ccccc21)Nc1cccc(F)c1`, the cell count in assay [1] is 383. The inhibition in assay [1] was -6.8% (inactive); in assay [3], -27.1% (inactive); in assay [7], 1.07% (inactive); in assay [8] it was 10.8% (inactive). In assay [2], the inhibition of aggregation is -2.1% (inactive). The figures for the nuclei count in assay [2] and in assay [3] were 113% and 135%, respectively. In addition, the fluorescence slope in assay [4] is -0.335 (inactive). Also, the NADPH fluorescence slope in assay [5] is -4.5e-05 (inactive). In addition, the slope in assay [6] was 0.00547 (inactive).
Take `O=C(CN(C1CCCCC1)S(=O)(=O)c1ccccc1)NCc1cccnc1`: the cell count in assay [1] was determined as 671. The inhibition in assay [1] is 2% (inactive); in assay [3] it was -75.7% (inactive); in assay [7], 5.99% (inactive); in assay [8], 13.7% (inactive). The inhibition of aggregation in assay [2] was -28.8% (inactive). For the same compound, the figures for the nuclei count in assay [2] and in assay [3] were 110% and 119%, respectively. For the same compound, the fluorescence slope in assay [4] was -0.308 (inactive). In addition, the NADPH fluorescence slope in assay [5] is -3e-05 (inactive). Further, the slope in assay [6] is 0.00649 (inactive).
